Data published in PubChem BioAssay (NCI).
About 79,000 compounds went through this panel and 15% of them were active in at least one assay; those are over-represented in the sample as a whole. The source made the active and inactive calls. No stated cut-off is given here; in the data, active means growth inhibition above about 70%; inactive means the rest.

What was measured:
[1] = NCI Yeast Anticancer Drug Screen. Data for the wt1 strain (AID 149);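 further: 0% = growth of vehicle-treated wt1 cultures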; conditions: S. cerevisiae wt1 strain (SPY 50644) growth inhibition, stronger effect = higher value
How it was run: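 Yeast wt1 strain exposed to compounds; growth inhibition measured relative to vehicle-treated controls.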

[2] = NCI Yeast Anticancer Drug Screen. Data for the rad50EPP+ strain (AID 151);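 further: 0% = growth of vehicle-treated control cultures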; conditions: S. cerevisiae rad50 mutant strain, stronger effect = higher value
How it was run: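 Compounds were applied to the rad50EPP+ yeast strain, which bears a defined DNA repair alteration, and growth inhibition was determined relative to vehicle-treated cultures.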

[3] = NCI Yeast Anticancer Drug Screen. Data for the mgt1 strain (AID 153); conditions: S. cerevisiae mgt1 mutant growth inhibition, stronger effect = higher value
How it was run: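 Strain: mgt1 yeast, one of a set carrying defined DNA damage repair or cell cycle control alterations. Compound-treated growth compared with vehicle.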

[4] = NCI Yeast Anticancer Drug Screen. Data for the rad50 strain (AID 155);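 further: 0% = growth of vehicle-only cultures of the same strain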; conditions: S. cerevisiae rad50 strain growth inhibition, stronger effect = higher value
How it was run: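 Yeast carrying a defined DNA repair defect were exposed to test compounds, and growth was compared with vehicle-treated controls to give percent inhibition.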

[5] = NCI Yeast Anticancer Drug Screen. Data for the mec2-1 strain (AID 157); conditions: S. cerevisiae mec2-1 strain, stronger effect = higher value
How it was run: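 Strain: mec2-1 (DNA repair/cell cycle alteration). Compound exposure, then growth measured; inhibition expressed relative to vehicle.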

[6] = NCI Yeast Anticancer Drug Screen. Data for the rad14 strain (AID 159);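 further: 0% = growth of vehicle-treated control cultures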; conditions: S. cerevisiae rad14 strain growth inhibition, stronger effect = higher value
How it was run: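 Yeast cells carrying a defined DNA-repair defect were exposed to compounds, and growth inhibition was calculated relative to vehicle-treated control cultures.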

[7] = NCI Yeast Anticancer Drug Screen. Data for the sgs1 mgt1 strain (AID 161);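 further: 0% = growth of cultures given vehicle only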; conditions: S. cerevisiae sgs1 mgt1 strain, stronger effect = higher value
How it was run: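 Test agents were incubated with a DNA-repair-mutant yeast strain. Growth was then read and compared against vehicle-treated controls.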

[8] = NCI Yeast Anticancer Drug Screen. Data for the CLN2oe strain (AID 163);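 further: 0% = growth of vehicle-only control cultures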; conditions: S. cerevisiae CLN2oe strain, stronger effect = higher value
How it was run: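 Growth of a genetically modified yeast strain is measured after compound exposure and compared with cultures given vehicle alone.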

[9] = NCI Yeast Anticancer Drug Screen. Data for the cln2 rad14 strain (AID 165);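 further: 0% = growth equal to vehicle treated cultures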; conditions: S. cerevisiae cln2 rad14 strain, stronger effect = higher value
How it was run: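 Compounds are applied to the cln2 rad14 yeast strain, and growth is then compared with that of vehicle-treated cultures to give inhibition.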

[10] = NCI Yeast Anticancer Drug Screen. Data for the bub3 strain (AID 167); conditions: S. cerevisiae bub3 mutant strain, stronger effect = higher value
How it was run: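 Compounds were applied to a genetically altered yeast strain carrying a cell-cycle control defect. Growth inhibition was scored against vehicle-treated controls.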

[11] = NCI Yeast Anticancer Drug Screen. Data for the wt2 strain (AID 169);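 further: 0% = growth of vehicle-treated yeast cultures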; conditions: S. cerevisiae wt2 strain growth inhibition, stronger effect = higher value
How it was run: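 This strain belongs to a panel of yeast strains with defined genetic alterations in DNA damage repair or cell cycle control. Compounds are applied, and growth inhibition is measured against vehicle-treated cultures.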

[12] = NCI Yeast Anticancer Drug Screen. Data for the mlh1 strain (AID 171);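 further: 0% = growth of vehicle-treated control cultures of the same strain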; conditions: S. cerevisiae mlh1 strain growth inhibition, stronger effect = higher value
How it was run: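 Growth of the mutant yeast strain after compound exposure, expressed as inhibition relative to vehicle-only controls.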

[13] = NCI Yeast Anticancer Drug Screen. Data for the sgs1 strain (AID 173);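 further: 0% = growth of vehicle-only control cultures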; conditions: S. cerevisiae sgs1 mutant, stronger effect = higher value
How it was run: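 Growth of a yeast strain bearing a defined genetic alteration is measured after compound treatment. Inhibition is expressed relative to vehicle-only controls.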

[14] = NCI Yeast Anticancer Drug Screen. Data for the mlh1 rad18 strain (AID 175); conditions: S. cerevisiae mlh1 rad18 strain growth inhibition, stronger effect = higher value
How it was run: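 Read-out is yeast growth inhibition, calculated against vehicle-only controls. The compound was applied to a strain engineered with DNA damage repair alterations.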

[15] = NCI Yeast Anticancer Drug Screen. Data for the rad18 strain (AID 177); conditions: S. cerevisiae rad18 mutant growth inhibition, stronger effect = higher value
How it was run: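 Growth of the mutant yeast strain after compound exposure, normalised to vehicle-only cultures.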

[16] = at 5.0 µM (retest, dose inferred, filed as 0.5)
[17] = at 50.0 µM (retest, dose inferred, filed as 5.0)

Measured: growth inhibition

COc1ccc2nc3cccc([N+](=O)[O-])c3c(NCCCO)c2c1
inactive: [1]; at 1.2 µM 15% | [1]; at 3.7 µM 62% | [2]; at 1.2 µM 9% | [2]; at 3.7 µM 35% | [3]; at 1.2 µM 12% | [3]; at 3.7 µM 51% | [8]; at 1.2 µM 6% | [8]; at 3.7 µM 43% | [10]; at 1.2 µM -9% | [10]; at 3.7 µM 14% | [10]; [16] 16% | [11]; at 1.2 µM 6% | [11]; at 3.7 µM 33% | [12]; at 1.2 µM 35%
active: [1]; at 11.0 µM 94% | [1]; at 33.0 µM 97% | [1]; at 100.0 µM 97% | [2]; at 11.0 µM 75% | [2]; at 33.0 µM 94% | [2]; at 100.0 µM 97% | [3]; at 11.0 µM 92% | [3]; at 33.0 µM 96% | [3]; at 100.0 µM 96% | [4]; at 1.2 µM 87% | [4]; at 3.7 µM 93% | [4]; [16] 95% | [4]; at 11.0 µM 95% | [4]; at 33.0 µM 97% | [4]; [17] 98% | [4]; at 50.0 µM 86.8% | [4]; at 100.0 µM 97% | [5]; at 1.2 µM 93% | [5]; at 3.7 µM 96% | [5]; [16] 97% | [5]; at 11.0 µM 98% | [5]; at 33.0 µM 98% | [5]; [17] 99% | [5]; at 50.0 µM 91% | [5]; at 100.0 µM 96% | [6]; at 1.2 µM 97% | [6]; at 3.7 µM 98% | [6]; at 11.0 µM 99% | [6]; at 33.0 µM 99% | [6]; at 100.0 µM 95% | [7]; [16] 95% | [7]; [17] 98% | [7]; at 50.0 µM 82.9% | [8]; at 11.0 µM 88% | [8]; at 33.0 µM 95% | [8]; at 100.0 µM 98% | [9]; [16] 99% | [9]; [17] 99% | [9]; at 50.0 µM 89.4% | [10]; at 11.0 µM 87% | [10]; at 33.0 µM 97% | [10]; [17] 99% | [10]; at 50.0 µM 85.2% | [10]; at 100.0 µM 99% | [11]; at 11.0 µM 88% | [11]; at 33.0 µM 96% | [11]; at 100.0 µM 98% | [12]; at 3.7 µM 80% | [12]; at 11.0 µM 94% | [12]; at 33.0 µM 97% | [12]; at 100.0 µM 97% | [13]; at 1.2 µM 93% | [13]; at 3.7 µM 95% | [13]; at 11.0 µM 97% | [13]; at 33.0 µM 98% | [13]; at 100.0 µM 97% | [14]; [16] 97% | [14]; [17] 99% | [14]; at 50.0 µM 81.8% | [15]; at 1.2 µM 96% | [15]; at 3.7 µM 96% | [15]; at 11.0 µM 96% | [15]; at 33.0 µM 96% | [15]; at 100.0 µM 97%

CCOC(=O)C(NC(=O)c1ccccc1)[CH](c1ccccc1)[Sn]([c]1ccccc1)([c]1ccccc1)[c]1ccccc1 (stereo not drawn)
active: [1]; at 100.0 µM 93% | [3]; at 100.0 µM 95% | [4]; [17] 73% | [4]; at 50.0 µM 95.7% | [4]; at 100.0 µM 92% | [5]; at 50.0 µM 97.8%
inactive: [1]; at 1.2 µM -81% | [1]; at 3.7 µM 0% | [1]; at 11.0 µM 0% | [1]; at 33.0 µM 11% | [2]; at 1.2 µM -2% | [2]; at 3.7 µM 2% | [2]; at 11.0 µM 3% | [2]; at 33.0 µM 3% | [2]; at 100.0 µM -6% | [3]; at 1.2 µM -1% | [3]; at 3.7 µM 2% | [3]; at 11.0 µM 2% | [3]; at 33.0 µM 17% | [4]; at 1.2 µM 0% | [4]; at 3.7 µM 3% | [4]; [16] -4% | [4]; at 11.0 µM 4% | [4]; at 33.0 µM 21% | [5]; at 1.2 µM 0% | [5]; at 3.7 µM 1% | [5]; [16] -3% | [5]; at 11.0 µM 1% | [5]; at 33.0 µM 17% | [5]; [17] 40%
